According to PubChem BioAssay (NCATS):
Inconclusive results are not listed. Active and inactive are the calls of the source. Calls follow the shape of the dose curve; as a rule, active = well fitted inhibition curve with a large enough effect; inconclusive = small, poorly fitted or top-dose-only effect; inactive = flat fitted curve, though single readings scatter.

target: Calcium and integrin-binding protein 1 (Homo sapiens) (UniProt Q99828); assay: Primary qHTS for Identification of Calcium Integrin Binding Protein 1 (CIB1) Competitor (AID 1508620); conditions: CIB1-GST / FITC-alphaIIb peptide fluorescence polarization; series mostly up to 114 µM; activity change, negative = inhibition: at the top concentration;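 also: GST tagged CIB1 binding a fluorescein labelled alphaIIb integrin peptide tracer; top concentration of the series differs between compounds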
Sequence (Q99828 whole entry, looked up): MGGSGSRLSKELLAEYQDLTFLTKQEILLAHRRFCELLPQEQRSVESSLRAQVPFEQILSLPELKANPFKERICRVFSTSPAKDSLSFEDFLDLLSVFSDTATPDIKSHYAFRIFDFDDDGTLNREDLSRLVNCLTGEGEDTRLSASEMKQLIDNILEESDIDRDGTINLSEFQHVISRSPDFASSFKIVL
Outline: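 CIB1-GST (1 uM final) and compound incubated 15 min at room temperature before adding FITC-alphaIIb peptide tracer (100 nM final). Competition for binding read by fluorescence polarization (ex 480, em 540) after another 15 min at room temperature.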
% is scaled to controls: 0 for no effect and ±100 for the full control effect.

| SMILES | activity change, negative = inhibition |
| --- | --- |
| COc1cc2nc(Nc3ccccc3)nc(NC3CC3)c2cc1OC | -2.05% (inactive) |
| COc1ccc(C2Nc3ccccc3C(=O)N2CCCN(C)C)cc1COc1c(C)cc(NC(C)=O)cc1C (centres undefined) | -0.308% (inactive) |
| Cc1ccnc(NC(=S)NC2CCCN(c3cccc(C(F)(F)F)c3)C2)c1 (centres undefined) | 2.44% (inactive) |
| CC(C)c1ccccc1-c1nccc(NCc2ccc(-c3cccnc3)cc2)n1 | -1.04% (inactive) |
| Cn1ccc2cc(-c3ccc4ncnc(NCc5ccc6c(c5)OCO6)c4c3)ccc21 | 4.76% (inactive) |
| O=C1c2ccccc2C(=O)N1c1ncccc1O | 2.85% (inactive) |
| O=C(COC(=O)CNC(=O)c1ccccc1)Nc1ccccc1Cl | -1.75% (inactive) |
| FC(F)(F)c1cccc(-c2ccc(CNc3nc(-c4ccccc4C(F)(F)F)nc4ccccc34)cc2)c1 | 5.29% (inactive) |
| N#Cc1cccc(-c2ccc(CNc3nc(-c4ccccc4C(F)(F)F)nc4ccccc34)cc2)c1 | -2.1% (inactive) |
| Cc1ccnc(NC(=S)N2CCN(c3ccc(C(F)(F)F)cc3)CC2)c1 | -13% (inactive) |
| CCOC(=O)c1ccc(-c2ccc3ncnc(NCc4ccc(C)o4)c3c2)o1 | -7.91% (inactive) |
| FC(F)Oc1ccc(C2=Nn3c(nnc3-c3ccccc3C(F)(F)F)SC2)cc1OCC1CC1 | -4.75% (inactive) |
| COc1cccc(C2c3c(ncn(-c4ccc5c(c4)OCO5)c3=N)Oc3ccc4ccccc4c32)c1 (centres undefined) | -0.936% (inactive) |
| Cc1occc1-c1ccc2ncnc(NCc3ncc[nH]3)c2c1 | -2.18% (inactive) |
| c1nc(NCc2ccc3c(c2)OCO3)c2cc(-c3ccoc3)ccc2n1 | 9.37% (inactive) |
| CCOC(=O)c1ccc(-c2ccc3ncnc(NCc4csc(C)n4)c3c2)o1 | -15.9% (inactive) |
| Cc1nc(C2=NC(c3ccccc3Cl)C3=C(CCCC3=O)N2)cs1 (centres undefined) | -11.2% (inactive) |
| CCOC(=O)c1cccc(-n2cnc(/C=C3\NC(=O)N(CC(=O)O)C3=O)c2)c1 | 16.2% (inactive) |
| O=c1cc(CN2CCCN(c3ccc(C(F)(F)F)cn3)CC2)nc2ccccn12 | 2.16% (inactive) |
| O=[S+]([O-])(c1ccc(-c2ccccc2)cc1)N1CCN([S+](=O)([O-])c2ccc3c(c2)OCCO3)CC1 | 7.85% (inactive) |

| SMILES | activity change, negative = inhibition |
| --- | --- |
| Cc1cc(N[S+](=O)([O-])c2cc3c(cc2Cl)NC(=O)CO3)ccc1Cl | -6.02% (inactive) |
| N#Cc1nc(NCC(F)F)c2ncn(-c3cccc(Cl)c3)c2n1 | -3.86% (inactive) |
| COc1cc2c(s1)c1cnn(Cc3ccccc3F)c(=O)c1n2C | 5.29% (inactive) |
| NC(=O)C1CCN(c2nc(-c3cccc(N)c3)cs2)CC1 | 2.57% (inactive) |
| N#Cc1nc(Nc2cccc(-c3ccccc3)c2)nc(NC2CCCC2)n1 | 4.96% (inactive) |
| CCOc1ccc(C(=O)Oc2ccc(-c3nc4ccccc4[nH]3)cc2)cc1Cl | 7.2% (inactive) |
| COC(=O)c1c(NC(=O)COC(=O)c2ccc(Cl)cc2[N+](=O)[O-])sc2c1CCCCC2 | -0.0089% (inactive) |
| CC(C)(C)OC(=O)N1CCN(c2ncc(NCc3ccc(-c4ccc(C#N)cc4)o3)cn2)CC1 | 6.4% (inactive) |
| COc1ccc(-c2ccc3nnc(-c4ccccc4OC)n3n2)cc1OC | -9.15% (inactive) |
| Cc1ccc(CNc2ncnc3ccc(-c4ccoc4C)cc23)o1 | -6.85% (inactive) |
| COc1ccc(C2Nc3ccccc3C(=O)N2Cc2ccc(CNC(=O)CO)cc2)cc1COc1ccc(NC(C)=O)cc1 (centres undefined) | -3.04% (inactive) |
| C=Cc1nc(Nc2cc(F)cc(F)c2)nc(NC2CCCC2)n1 | 9.06% (inactive) |
| CC(=O)Nc1ccc(S(=O)(=O)N2CCN(S(=O)(=O)c3ccc4c(c3)OCCO4)CC2)cc1 | -14.7% (inactive) |
| N#Cc1nc(Nc2ccc(-c3ccccc3)cc2)nc(NC2CCCC2)n1 | 6.24% (inactive) |
| O=C1CCc2cc(S(=O)(=O)Nc3ccccc3-c3ccccc3)ccc2N1 | 1.77% (inactive) |
| COc1cc(/C=C2\C(=O)Nc3ccccc32)ccc1O | -2.15% (inactive) |
| N#Cc1nc(Nc2ccccc2)nc(NC2CCCCC2)n1 | -0.307% (inactive) |
| Cc1ccccc1C(=O)N1CCc2cc(-c3nc(NC(=O)c4ccc5c(c4)OCO5)sc3C)ccc21 | 0.109% (inactive) |
| CC(C)(C)OC(=O)N1CCN(c2ccc(NCc3ccc(-c4ccc(C#N)cc4)nc3)cc2)CC1 | 0.0168% (inactive) |
